Measured values as given in PubChem BioAssay.
Values without a mark were called inactive. For part of these data: Results with a measured potency or affinity are listed apart. Active and inactive are the calls of the source. Unless noted, the rule behind the calls is not given here.

Assays:
[1] = antimalarial activity against Dd2 strain (AID 2302;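 active = growth inhibition above 50% at the single 2 µM test dose, taken to imply half-maximal potency below 2 µM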;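 note: 0% = DMSO untreated growth and 100% = chloroquine plus artemisinin killed control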); conditions: P. falciparum Dd2 in RBCs, LDH growth readout, 72 h; at 2 µM; hits give high values
[2] = human hepatoma cell viability loss – ATP luminescence, cytotoxicity control for P. falciparum antimalarial project, primary screen (AID 2303;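 active = inhibition above 50%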;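 note: 0% = DMSO wells and 100% = digitonin-killed cells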); conditions: HepG2 viability, 24-48 h, at 10 µM, hits give high values
[3] = target: L-lactate dehydrogenase (Plasmodium falciparum (isolate CDC / Honduras)) (UniProt Q27743); assay: PfLDH activity inhibition – cell lysate, 3D7 strain, counter-screen for P. falciparum growth inhibition project (AID 2304);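 note: 0% = vehicle and 100% = reference inhibitor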; conditions: P. falciparum 3D7 crude extract, LDH APAD/NBT absorbance; at 2 µM; hits give high values
L-lactate dehydrogenase (Plasmodium falciparum (isolate CDC / Honduras)), sequence (Q27743 whole entry, looked up): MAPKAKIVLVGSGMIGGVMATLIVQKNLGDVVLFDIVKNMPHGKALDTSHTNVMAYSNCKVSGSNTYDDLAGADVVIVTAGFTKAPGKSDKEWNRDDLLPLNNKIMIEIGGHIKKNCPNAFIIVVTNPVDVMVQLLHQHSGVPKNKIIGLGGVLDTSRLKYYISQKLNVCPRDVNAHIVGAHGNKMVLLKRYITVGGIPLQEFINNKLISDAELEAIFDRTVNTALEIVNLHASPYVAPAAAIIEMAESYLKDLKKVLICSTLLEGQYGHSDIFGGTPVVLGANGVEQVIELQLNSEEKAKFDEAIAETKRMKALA

[4] = inhibition of 3D7 malaria parasite growth – strain 3D7 (AID 2306);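 note: 0% = DMSO wells and 100% = chloroquine plus artemisinin control wells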; conditions: P. falciparum 3D7 erythrocytic growth, LDH absorbance, 72 h; at 2 µM; hits give high values
[5] = target: Calcium-dependent protein kinase 1 (Plasmodium falciparum (isolate 3D7)) (UniProt P62344); assay: PfCDPK1 kinase inhibitors, biochemical, TCAMS library (AID 1159585; cut-off not given, nearly all actives have IC50 up to about 0.98 µM;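 note: inhibitors leave more ATP so luminescence rises with inhibition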); conditions: recombinant PfCDPK1, Kinase-Glo ATP depletion luminescence
Calcium-dependent protein kinase 1 (Plasmodium falciparum (isolate 3D7)), sequence (P62344 whole entry, looked up): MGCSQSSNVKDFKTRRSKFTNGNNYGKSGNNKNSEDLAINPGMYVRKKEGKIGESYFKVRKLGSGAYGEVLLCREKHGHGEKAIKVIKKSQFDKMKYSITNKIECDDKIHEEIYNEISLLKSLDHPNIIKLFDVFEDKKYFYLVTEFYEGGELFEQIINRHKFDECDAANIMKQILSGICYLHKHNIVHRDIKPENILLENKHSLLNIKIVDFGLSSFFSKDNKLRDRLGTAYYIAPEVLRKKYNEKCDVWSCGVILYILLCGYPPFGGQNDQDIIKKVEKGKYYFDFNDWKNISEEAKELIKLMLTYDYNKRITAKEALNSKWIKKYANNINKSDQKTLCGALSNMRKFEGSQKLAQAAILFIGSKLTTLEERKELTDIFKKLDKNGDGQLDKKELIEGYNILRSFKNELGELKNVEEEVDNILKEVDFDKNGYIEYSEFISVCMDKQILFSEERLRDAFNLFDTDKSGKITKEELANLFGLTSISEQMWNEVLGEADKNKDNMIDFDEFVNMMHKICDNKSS

[6] = target: Plasmodium falciparum protein kinase 6 (PK6, PF3D7_1337100) (UniProt Q8IDW1); assay: PfPK6 kinase inhibitors, biochemical, TCAMS library (AID 1159586); conditions: recombinant PfPK6, Kinase-Glo ATP depletion luminescence
Plasmodium falciparum protein kinase 6 (PK6, PF3D7_1337100), sequence (Q8IDW1 1-305): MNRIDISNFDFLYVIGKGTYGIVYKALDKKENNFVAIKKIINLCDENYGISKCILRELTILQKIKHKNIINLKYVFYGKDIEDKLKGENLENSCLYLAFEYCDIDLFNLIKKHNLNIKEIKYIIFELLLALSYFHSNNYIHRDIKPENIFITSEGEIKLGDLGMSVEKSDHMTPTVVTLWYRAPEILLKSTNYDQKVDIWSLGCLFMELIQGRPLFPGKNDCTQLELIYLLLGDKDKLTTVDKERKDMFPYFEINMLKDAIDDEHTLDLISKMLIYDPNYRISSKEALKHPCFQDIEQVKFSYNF

[7] = target: Protein kinase 7 (PK7), Plasmodium falciparum 3D7 (PF3D7_0213400) (UniProt Q7YTF7); assay: inhibition of Plasmodium PK7 catalytic activity – biochemical, TCAMS antimalarial set, Kinase-Glo luminescence (AID 1159587); conditions: recombinant PfPK7, Kinase-Glo ATP depletion luminescence
Protein kinase 7 (PK7), Plasmodium falciparum 3D7 (PF3D7_0213400), sequence (Q7YTF7 1-343): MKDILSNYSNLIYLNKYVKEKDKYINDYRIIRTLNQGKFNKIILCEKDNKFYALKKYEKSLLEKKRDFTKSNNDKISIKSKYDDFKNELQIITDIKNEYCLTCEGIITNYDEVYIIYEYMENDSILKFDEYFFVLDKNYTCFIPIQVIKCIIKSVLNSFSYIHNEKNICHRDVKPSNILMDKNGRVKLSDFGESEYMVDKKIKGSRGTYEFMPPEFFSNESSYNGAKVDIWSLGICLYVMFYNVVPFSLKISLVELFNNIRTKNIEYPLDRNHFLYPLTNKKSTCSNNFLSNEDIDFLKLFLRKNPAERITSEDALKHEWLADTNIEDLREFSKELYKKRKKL

[8] = target: Calcium-dependent protein kinase 4 (Plasmodium falciparum (isolate 3D7)) (UniProt Q8IBS5); assay: PfCDPK4 kinase inhibitors, biochemical, TCAMS library (AID 1159588; cut-off not given, nearly all actives have IC50 up to about 0.91 µM); conditions: recombinant PfCDPK4, Kinase-Glo ATP depletion luminescence
Calcium-dependent protein kinase 4 (Plasmodium falciparum (isolate 3D7)), sequence (Q8IBS5 whole entry, looked up): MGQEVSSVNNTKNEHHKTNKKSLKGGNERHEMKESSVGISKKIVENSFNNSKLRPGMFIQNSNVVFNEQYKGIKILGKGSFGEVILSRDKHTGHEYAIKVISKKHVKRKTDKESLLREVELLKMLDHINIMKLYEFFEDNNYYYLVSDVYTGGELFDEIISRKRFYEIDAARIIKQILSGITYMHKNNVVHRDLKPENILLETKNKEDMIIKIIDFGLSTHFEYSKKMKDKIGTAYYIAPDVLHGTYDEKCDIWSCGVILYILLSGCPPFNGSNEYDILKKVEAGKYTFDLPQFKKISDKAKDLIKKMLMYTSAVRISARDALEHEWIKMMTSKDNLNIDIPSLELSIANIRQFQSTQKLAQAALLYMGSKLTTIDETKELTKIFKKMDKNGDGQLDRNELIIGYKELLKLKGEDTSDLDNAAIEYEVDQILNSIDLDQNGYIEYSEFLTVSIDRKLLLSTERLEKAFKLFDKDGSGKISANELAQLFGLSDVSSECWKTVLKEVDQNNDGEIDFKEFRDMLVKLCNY

Row | SMILES | growth inhibition [1] | inhibition [2] | inhibition [3] [%] | growth inhibition [4] | outcome [5] | outcome [6] | outcome [7] | outcome [8]
1 | COc1ccc(C(=O)CC(=O)c2ccc(OC)cc2OC)c(OC)c1 | -2% | 1% | 2 | 98% (active) | inactive | inactive | inactive | inactive
2 | Cc1ccc(C(c2nnnn2C2CCCC2)N(Cc2ccco2)Cc2ccccc2Cl)cc1 (configuration not stated) | 78% (active) | 8% | -2 | 85% (active) | inactive | inactive | inactive | inactive
3 | CC(C)C[C@H](NC(=O)c1cc2ccccc2s1)C(=O)N[C@H]1CCN(Cc2ccc(OCCN3CCNCC3)c3ccccc23)C1 | 96% (active) | 43% | 3 | 101% (active) | inactive | inactive | inactive | inactive
4 | OC(CNCCCCCCNCC(O)c1ccc(Cl)c(Cl)c1)c1ccc(Cl)c(Cl)c1 (configuration not stated) | 17% | 99% (active) | -5 | 90% (active) | inactive | inactive | inactive | inactive
5 | O=C(C=Cc1ccc(Cl)c(Cl)c1)NC1CCN(CCc2ccccc2)CC1 | 13% | 6% | -8 | 97% (active) | inactive | inactive | inactive | inactive
6 | Cn1nc(-c2ccc(NC(=O)Nc3cc(C(F)(F)F)ccc3F)c(F)c2)c2cnc(NCCCN3CCOCC3)nc21 | 62% (active) | 31% | 3 | 100% (active) | inactive | inactive | inactive | inactive
7 | CNC(=O)Cc1ccc(C(=O)Nc2cccc(-c3cccc(-c4nc5ccc(C(F)(F)F)cc5[nH]4)c3)c2)cc1 | 37% | 40% | 5 | 95% (active) | inactive | inactive | inactive | inactive
8 | Nc1nc(N)c2cc(Sc3ccc4ccccc4c3)ccc2n1 | 92% (active) | 66% (active) | 0 | 95% (active) | inactive | inactive | inactive | inactive
9 | OC1(c2ccccc2)c2cc(Cl)ccc2OC1c1nc2c(Cl)ccc(Cl)c2o1 (configuration not stated) | 89% (active) | 7% | -6 | 98% (active) | inactive | inactive | inactive | inactive
10 | COCCN(CCOC)c1ncc(-c2ccsc2)c(-c2nc(C)c(C)s2)n1 | 63% (active) | 1% | 5 | 96% (active) | inactive | inactive | inactive | inactive
11 | Cc1cc(N[C@@H](Cc2ccccc2)C(=O)Nc2ccccc2)nc(NCCN2CCCC2)n1 | -5% | 8% | 0 | 94% (active) | inactive | inactive | inactive | inactive
12 | O=C(NC1CCN(Cc2ccccc2)CC1)c1ccc2c(=O)n(Cc3ccc(Cl)cc3)c(=S)[nH]c2c1 | 100% (active) | 16% | 5 | 101% (active) | inactive | inactive | inactive | inactive
13 | Cn1cncc1C(=O)Nc1ccc(-c2cccc(-c3nc4ccc(F)cc4[nH]3)c2)cc1 | 23% | 5% | 2 | 102% (active) | inactive | inactive | inactive | inactive
14 | O=S(=O)(c1ccccc1OC(F)(F)F)C1C[C@H]2CC[C@@H](C1)N2S(=O)(=O)c1cccc(C(F)(F)F)c1 (some centres not stated) | 99% (active) | 5% | 2 | 99% (active) | inactive | inactive | inactive | inactive
15 | O=C(/C=C/c1ccc(Cl)c(Cl)c1)NC1CCC(CN2CCC(c3nc4ccccc4s3)CC2)CC1 (configuration not stated) | 32% | 50% (active) | -4 | 87% (active) | inactive | inactive | inactive | inactive
16 | COc1cccc(-c2cnc(N)c(-c3nc4ccc(F)cc4[nH]3)c2)c1 | 43% | 47% | 5 | 97% (active) | inactive | inactive | inactive | inactive
17 | CCCCCNc1nc2nc(N)nc(N)c2nc1-c1ccccc1 | -4% | 9% | -2 | 91% (active) | inactive | inactive | inactive | inactive
18 | COc1cccc(OC2CCN(C(=O)c3ccc(-c4ccc(N5CCCC5=O)cc4C)cc3)CC2)c1 | 80% (active) | 42% | -3 | 85% (active) | inactive | inactive | inactive | inactive
19 | O=C(Nc1ccc(-n2ccc(C(F)(F)F)n2)cc1)c1cccs1 | 67% (active) | 6% | -6 | 89% (active) | inactive | inactive | inactive | inactive
20 | Cc1ccc2c(NN=Cc3cccc([N+](=O)[O-])c3)cc(C)nc2c1 | 97% (active) | 33% | 5 | 102% (active) | inactive | inactive | inactive | inactive

Row | SMILES | growth inhibition [1] | inhibition [2] | inhibition [3] [%] | growth inhibition [4] | outcome [5] | outcome [6] | outcome [7] | outcome [8]
21 | CCN(CC)C(=NCCCCCCCCN=C(/N=C(/N)Nc1ccc(Cl)cc1)N(CC)CC)/N=C(/N)Nc1ccc(Cl)cc1 | 94% (active) | 10% | -3 | 99% (active) | inactive | inactive | inactive | inactive
22 | CCC(C)NCCC(c1ccccc1)c1ccccc1O (configuration not stated) | 74% (active) | 4% | 4 | 97% (active) | inactive | inactive | inactive | inactive
23 | CCN(CC)CCN(Cc1ccc(-c2ccc(C(F)(F)F)cc2)cc1)C(=O)Cn1c(SCc2ccc(F)cc2)cc(=O)c2ccccc21 | 70% (active) | 50% (active) | -5 | 101% (active) | inactive | inactive | inactive | inactive
24 | CC(C)(C)c1ccc(C(=O)Nc2ccc(NC(=O)c3ccc([N+](=O)[O-])o3)cc2)cc1 | 4% | -2% | 2 | 81% (active) | inactive | inactive | inactive | inactive
25 | Cc1nc(C(C)Nc2nncc(-c3ccc(Cl)cc3)n2)cs1 (configuration not stated) | 55% (active) | -15% | -2 | 91% (active) | inactive | inactive | inactive | inactive
26 | CCCc1ccc(S(=O)(=O)Nc2ccc3c(c2)CCC3)cc1 | -1% | 8% | 1 | 96% (active) | inactive | inactive | inactive | inactive
27 | Cc1onc(-c2c(F)cccc2Cl)c1C(=O)Nc1ccccc1I | 52% (active) | -8% | -4 | 99% (active) | inactive | inactive | inactive | inactive
28 | COc1ccc2ncc(F)c(CCN3CCC(NCc4cc(OC)c5c(c4)OCCO5)CC3)c2n1 | 53% (active) | -2% | -3 | 101% (active) | inactive | inactive | inactive | inactive
29 | COc1ccc(C(=O)N[C@@H](CC(C)C)C(=O)N[C@H](/C=N/NC(=O)c2ccccc2)CCc2ccccc2)cc1OCCN1CCOCC1 | 86% (active) | 2% | 1 | 96% (active) | inactive | inactive | inactive | inactive
30 | Cc1cc(OCC2CCCO2)c2cc(NC(=O)C(=O)Nc3ccc4nc(C)cc(OCC5CCCO5)c4c3)ccc2n1 (configuration not stated) | 32% | 7% | -4 | 96% (active) | inactive | inactive | inactive | inactive
31 | N#Cc1ccc(N2CCN(C(=O)c3cccc(-c4noc(C(F)(F)F)n4)c3)CC2)nc1 | 58% (active) | 18% | 3 | 84% (active) | inactive | inactive | inactive | inactive
32 | CCCN(CCC)C(=O)c1cc(C(=O)N[C@@H](Cc2ccccc2)[C@H](O)CNCc2cccc(C(F)(F)F)c2)cc(N2CCCCS2(=O)=O)c1 | 74% (active) | -5% | 3 | 99% (active) | inactive | inactive | inactive | inactive
33 | CC(Cc1ccc(OCc2ccccc2)cc1)Nc1nc2ccccc2c(=O)[nH]1 (configuration not stated) | 96% (active) | 2% | -1 | 98% (active) | inactive | inactive | inactive | inactive
34 | CCN(CC)CCNC(=O)c1ccc(NC(=O)c2oc3c(Cl)cccc3c2C)cc1 | 68% (active) | 24% | 5 | 98% (active) | inactive | inactive | inactive | inactive
35 | Cc1nc2nc(N)nc(N)c2c(C)c1Cc1ccc(Cl)cc1 | 22% | 62% (active) | 0 | 94% (active) | inactive | inactive | inactive | inactive
36 | COc1ccc(-c2cncc3ccc(C(=O)NCc4ccncc4)nc23)cc1 | 98% (active) | 25% | 0 | 100% (active) | inactive | inactive | inactive | inactive
37 | CCOc1ccccc1CNc1nccc(NCc2ccc(Cl)cc2Cl)n1 | 58% (active) | 26% | -3 | 83% (active) | inactive | inactive | inactive | inactive
38 | CCOC(=O)c1ccc(NC(=O)N[C@@H](Cc2ccc(O)cc2)C(=O)NC2CCN(Cc3ccc4c(c3)OCO4)CC2)cc1 | 24% | -1% | 3 | 86% (active) | inactive | inactive | inactive | inactive
39 | CC(=O)Nc1ncc(C(=O)Nc2ccc(-c3cccc(-c4nc5ccc(C(F)(F)F)cc5[nH]4)c3)cc2)s1 | 92% (active) | 79% (active) | 3 | 101% (active) | inactive | inactive | inactive | inactive
